Values joined by “and” are separate entries in the source; they are usually repeats but may differ in a detail not shown here. Equal values may be shown once. The whole screen tested about 73,000 compounds, of which about 350 (0.48%) were called active. Another 17% or so got no clear call; they are omitted. Calls come from the whole dose curve; as a rule, active = well fitted activation curve with a large enough effect in the main read-out, with a control signal flat (not every such curve was filed as active); inconclusive = small, poorly fitted or top-dose-only effect, or a change in a side signal; inactive = no such curve, though single readings can be large or run the other way; reference of the percent scale not stated here. For the sample, actives were picked, then their nearest neighbours and some compounds at random.

The text below walks through data of PubChem BioAssay AID926 (National Center for Advancing Translational Sciences (NCATS), 2007).

Experiment [1] in a line: qHTS Assay for Agonists of the Thyroid Stimulating Hormone Receptor. The following applies: HEK293-CNG-TSHR cells, membrane potential dye, cAMP; measured here: parental cells max response. A digest of the protocol:
(§1)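 HEK 293 cells stably expressing TSHR and a cAMP-gated CNG channel; parental CNG-only cells as counterscreen. Cells preloaded 60 min with membrane potential dye plus 100 uM RO 20-1724, then compound 30 min; fluorescence read at 590 nm.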
Background: qHTS replaces the single test concentration by a dilution series.

Experiment [2] addresses Thyrotropin receptor (Homo sapiens) (UniProt P16473). The description is as above. Conditions: HEK293-CNG-TSHR cells (CNG channel as cAMP sensor), membrane potential dye, cAMP; series mostly up to 57.1 µM. A digest of the protocol:
as §1
Potency is the fitted concentration of half-maximal effect.

Chain of Thyrotropin receptor (Homo sapiens) (P16473 whole entry, looked up): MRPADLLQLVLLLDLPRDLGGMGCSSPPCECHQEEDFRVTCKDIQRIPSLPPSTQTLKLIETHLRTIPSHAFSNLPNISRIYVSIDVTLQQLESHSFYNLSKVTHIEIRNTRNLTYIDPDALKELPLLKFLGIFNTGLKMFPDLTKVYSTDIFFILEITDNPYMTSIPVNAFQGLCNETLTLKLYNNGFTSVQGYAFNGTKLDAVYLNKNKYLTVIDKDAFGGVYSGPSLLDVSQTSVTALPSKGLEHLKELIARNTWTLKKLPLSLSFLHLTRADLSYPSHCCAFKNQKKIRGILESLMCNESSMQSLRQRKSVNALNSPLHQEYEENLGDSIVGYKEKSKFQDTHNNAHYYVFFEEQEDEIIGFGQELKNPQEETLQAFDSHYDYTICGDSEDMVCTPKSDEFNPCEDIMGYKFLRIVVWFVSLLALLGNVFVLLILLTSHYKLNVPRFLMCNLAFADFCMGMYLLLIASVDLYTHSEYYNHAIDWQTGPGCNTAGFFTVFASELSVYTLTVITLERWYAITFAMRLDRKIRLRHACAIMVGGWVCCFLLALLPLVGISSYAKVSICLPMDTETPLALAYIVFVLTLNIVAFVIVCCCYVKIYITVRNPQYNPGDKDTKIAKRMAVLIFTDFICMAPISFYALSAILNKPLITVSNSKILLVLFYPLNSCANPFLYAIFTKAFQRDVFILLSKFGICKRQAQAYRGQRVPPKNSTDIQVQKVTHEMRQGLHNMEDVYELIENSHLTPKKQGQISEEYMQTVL

For `Cn1c(=O)n(C)c2cc(CNc3ccc(N4CCOCC4)c(C(=O)O)c3)ccc21`, the activation in experiment [1] is 3.63%. Besides, in experiment [2], the Potency result was “inactive”.
For `C=C(C)COc1ccc(-c2n[nH]c(C)c2-c2ccccc2)c(O)c1`, in experiment [1], the activation came to 17.3%. Further, the Potency result in experiment [2] was “inactive”.
Take `O=C1C[C@@H](O)[C@@H](O)[C@H]2[C@@H]3C(=O)N(Cc4ccc5c(c4)OCO5)C(=O)[C@@H]3CC[C@H]12`: the activation in experiment [1] is 0.478% and -2.17%; in experiment [2] it was 1.51% [at 11.4 µM] (inactive) and -4.05% [at 11.4 µM] (inactive).
Consider `Cc1ccc2oc(=O)ccc2c1`, for which the activation in experiment [1] is 1.36%. Besides, the Potency result in experiment [2] was “inactive”.
The matching figures for `CCOC(=O)c1cnc(-n2nc(C)cc2C)nc1Nc1cccc(C(C)=O)c1`: 16.9% and “inactive”.
The matching figures for `CN1CCN(Cc2nc3c(c(=O)n(C)c(=O)n3C)n2Cc2cccc3ccccc23)CC1`: 2.12% and “inactive”.
Consider `OC(CCl)CCl`, for which, in experiment [1], the activation amounted to 12.9%. For the same compound, the Potency result in experiment [2] is “inactive”.
The matching figures for `O=C(CCCn1c(=O)oc2ccccc21)Nc1cccnc1`: -4.73% and “inactive”.
Take `CO[C@H]1COC(=O)[C@H](Cc2ccccc2)NC(=O)C/C=C\[C@@H](C)[C@H](OC)COC(=O)C/C=C\[C@@H]1C`: the activation in experiment [1] was 25.1%; in experiment [2] it was 10.2% [at 11.4 µM] (inactive).
In the case of `CO[C@@H]1COC(=O)[C@H](Cc2ccccc2)NC(=O)C/C=C\[C@@H](C)[C@H](OC)COC(=O)[C@@H](C)NC(=O)C/C=C\[C@H]1C`, the activation was 8.45% and -4.16% in experiment [1]; -6.09% [at 11.4 µM] (inactive) and -4.32% [at 11.4 µM] (inactive) in experiment [2].
Regarding `COc1ccc(/C=C/NC(=O)Cc2ccc(OC)c(OC)c2)cc1`, the activation in experiment [1] was 28.5% and 7.24%; in experiment [2], 10.9% [at 11.4 µM] (inactive) and -1.69% [at 11.4 µM] (inactive).
Consider `CCCC(Cl)CCCC(Cl)CCC(Cl)CCC(Cl)CCC(Cl)CCCC(Cl)CCC` (centres undefined), for which, in experiment [1], the activation came to 3.46%. Moreover, the Potency result in experiment [2] is “inactive”.
The corresponding values for `c1ccc(-c2nnc3n2NC(c2ccc4c(c2)OCO4)S3)cc1` (centres undefined) are 27.8% and 25.1 µM (active).
In the case of `CCOC(=O)c1c(NC(=O)CCC(=O)NCc2ccco2)sc2c1CCCC2`, in experiment [1], the activation was found to be 12.9%. Further, in experiment [2], the Potency entry was “inactive”.
The matching figures for `CC1CCCCN1CCCNC(=O)c1ccc(-n2c(=O)c(=O)[nH]c3ccccc32)cc1` (centres undefined): -4.46% and “inactive”.
Regarding `O=C(OCC(COC(=O)c1ccccc1)(COC(=O)c1ccccc1)COC(=O)c1ccccc1)c1ccccc1`, the activation in experiment [1] amounted to 20%. The Potency entry in experiment [2] was “inactive”.
In the case of `COc1cccc(-c2nnc(N(C)C(=O)c3ccno3)s2)c1`, the figures for the activation in experiment [1] and in experiment [2] were 11% and -1% [at 11.4 µM] (inactive), respectively.
Consider `O=C(Cc1nn[nH]n1)NCCC1=CCCCC1`, for which the activation in experiment [1] was 15.8%. The Potency entry in experiment [2] is “inactive”.
Turning to `COc1ncc2nc(-c3ccc(Cl)cc3)c(=O)n(C)c2n1`, the activation in experiment [1] is 6.5%. The Potency entry in experiment [2] was “inactive”.
The corresponding values for `CCN(CC)CCCCn1c(-c2ccccc2)nc2c(N3CCOCC3)nc(C)nc21` are 25% and “inactive”.
The corresponding values for `COc1ccc2c(c1)C=CC1(O2)N(CCO)c2ccccc2C1(C)C` (centres undefined) are 16.4% and 15.8 µM (active).
Regarding `C[C@@H]1/C=C\CC(=O)OC[C@H]2O[C@@H](C=C[C@@H]2O)[C@H](C)/C=C\CC(=O)OC[C@H]2O[C@H]1C=C[C@@H]2O`, the activation in experiment [1] was -6.65%; in experiment [2] it was -3.42% [at 11.4 µM] (inactive).
`COc1ccc(O)c(C=Nc2cc(C)on2)c1`: the activation in experiment [1] was determined as -5.94%. The Potency entry in experiment [2] is “inactive”.
In the case of `Cc1ccc(C(=O)Nc2nnc(-c3ccncc3)s2)o1`, the activation in experiment [1] came out at -13.3%. In addition, the Potency result in experiment [2] was “inactive”.
The matching figures for `CCc1cc(=O)oc2cc(OCC(=O)N3CCCc4ccccc43)ccc12`: -4.75% and 25.1 µM (active).
For `COc1ccc(C[C@H](N)C(=O)N[C@@H]2[C@H](O)[C@H](n3cnc4c(N(C)C)ncnc43)O[C@@H]2CO)cc1`, the activation in experiment [1] came to -1.32%. Also, in experiment [2], the Potency result was “inactive”.
Regarding `CN1CCCc2cc(C#N)c(=O)[nH]c21`, the values for the activation in experiment [1] and in experiment [2] were 7.1% and 4.78% [at 11.4 µM] (inactive), respectively.
`CC1(C)OC(C(O)(c2ccccc2)c2ccccc2)C(C(O)(c2ccccc2)c2ccccc2)O1` (centres undefined): the activation in experiment [1] is 25.8%; in experiment [2], 15.4% [at 11.4 µM] (inactive).
For `CN(C)CCCCNC(=O)c1ccc(Cc2nc3ccccc3[nH]2)cc1`, the activation in experiment [1] was 3.13%. Besides, the Potency result in experiment [2] was “inactive”.
The matching figures for `Cn1nc(-c2ccc(N3CCOCC3)c(NC(=O)c3ccccc3)c2)c2ccccc2c1=O`: 29.3% and 25.1 µM (active).
The corresponding values for `CC1CCN(C(=O)CSc2ccc3nnc(-c4cccc(F)c4)n3n2)CC1` are 0.67% and “inactive”.
The corresponding values for `Cn1cccc1C(=O)N1CCC[C@@]2(CCN(Cc3nccs3)C2)C1` are 1.41% and “inactive”.
Turning to `CO[C@@H]1COC(=O)C/C=C\[C@H](C)[C@@H](NS(=O)(=O)c2ccc(C)cc2)COC(=O)C/C=C\[C@@H]1C`, the activation in experiment [1] was 2.07% and 4.9%; in experiment [2], -0.576% [at 11.4 µM] (inactive) and -0.527% [at 11.4 µM] (inactive).
As for `Cc1cccc(C(=O)O)c1`, the activation in experiment [1] was 12.6%. Besides, the Potency result in experiment [2] is “inactive”.
`O=C(O)c1cc(S(=O)(=O)N2CCCCCC2)c(Cl)cc1Cl`: the activation is 9.56% in experiment [1] and 12.9% [at 11.4 µM] (inactive) in experiment [2].
For `Cc1nc2cnc(N3CCNCC3)nc2n(CCc2ccccc2)c1=O`, the activation in experiment [1] is 9.57%. In experiment [2], the Potency entry was “inactive”.
The corresponding values for `O=C(O)COc1nsnc1N1CCOCC1` are -10.1% and “inactive”.
The corresponding values for `CCc1ccc(-c2nnn(Cc3nn[nH]n3)n2)cc1` are 16% and “inactive”.
The matching figures for `COc1ccc(-c2nnn(Cc3nc(N)nc(N4CCCCC4)n3)n2)cc1`: 22% and 31.6 µM (active).
Regarding `C[C@@H](c1ccccc1)N1C(=O)[C@H]2[C@H]3[C@H](O)[C@H](O)C/C(=N/OC[C@@H](O)COCc4ccco4)[C@@H]3CC[C@@H]2C1=O`, the activation in experiment [1] was 5.7%; in experiment [2], -3.6% [at 11.4 µM] (inactive).
Consider `O=C(COc1ccccc1)NCc1ccc2c(c1)OCO2`, for which, in experiment [1], the activation stood at 27.1%. For the same compound, the Potency entry in experiment [2] is “inactive”.
The matching figures for `CC(=O)N1[C@H](C)C=C[C@]1(Cc1ccccc1)C(=O)NCc1ccccn1`: 7.85% and “inactive”.
The matching figures for `O=C(O)CCC(=O)NCc1ccc2[nH]c3c(c2c1)CCCC3`: -0.484% and “inactive”.
The corresponding values for `CN(C)C(=O)c1ccc(-c2cncnc2Nc2ccccc2)cc1` are -2.37% and “inactive”.
As to `CC(C)(C)c1ccc(OC2C=CC(C#Cc3ccccc3)OC2CO)cc1` (centres undefined), the figures for the activation in experiment [1] and in experiment [2] were 12.6% and 1.96% [at 11.4 µM] (inactive), respectively.
The corresponding values for `Cc1cc(C)cc(C#CC2C=CC(Oc3ccc(C4CCCC4)cc3)C(CO)O2)c1` (centres undefined) are 16.7% and 5.07% [at 11.4 µM] (inactive).
The matching figures for `CCCNC(=O)OC[C@@H]1O[C@H](c2ccccc2)C=C[C@@H]1Oc1ccc(OC)cc1`: 1.38% and 1.94% [at 11.4 µM] (inactive).
The matching figures for `CC(C)CN1CCc2nc(-c3ccccc3)c3c(c2C1)COC(C)C3` (centres undefined): -2.08% and -2.84% [at 11.4 µM] (inactive).
Consider `CCCCCCN(C(=O)CCCCCN1C(=O)NC(c2ccc(C(F)(F)F)cc2)C(C(=O)OCc2ccccc2)=C1C)C(C(=O)NCCCC)c1ccc(OCC(=O)OC)c(C(=O)OC)c1` (centres undefined), for which, in experiment [1], the activation worked out at 18.9%. Moreover, in experiment [2], the Potency result was “inactive”.
For the compound `CCOC(=O)CSc1nnc(-c2ccncc2)o1`, the activation in experiment [1] was found to be -3.39%. Moreover, the Potency entry in experiment [2] was “inactive”.
As for `O=C(Cn1cc2c(n1)CCCCC2)NCCN1CCOCC1`, the activation in experiment [1] was 1.85%. In addition, the Potency result in experiment [2] was “inactive”.
`O=C1[C@H]2[C@H]3[C@H](O)[C@H](O)C/C(=N/OCc4ccccc4)[C@H]3CC[C@@H]2C(=O)N1Cc1ccccc1`: the activation was -2.25% in experiment [1] and -22.5% [at 11.4 µM] (inactive) in experiment [2].
